Results reported in PubChem BioAssay AID1159580 (chemical genetic matrix, 2015).
Hit rate of the full screen: of about 5,500 compounds, about 2,000 (36%) were called active. Roughly 18% stayed inconclusive and do not appear here. The list shows a part of the results. Unmarked numbers belong to inactive results. No stated cut-off is given here; in the data, active means normalized growth mostly below about 0.91 (no sharp cut-off); inconclusive means no clear call, values can overlap the other calls; inactive means mostly above about 0.92.

Assay: chemical genetic growth profiling, strain panel (AID 1159580);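 further: tested at 20 µM; growth read once vehicle control cultures reached saturation at 30 °C; 1 = growth at the plate median or of vehicle wells; lower values mean less growth of the strain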
Conditions: S. cerevisiae deletion strains, growth OD
[1] = locus YAL040C, strain CLN3, hits give low values
[2] = locus YDR150W, strain NUM1, hits give low values
[3] = locus YDR363W, strain ESC2, hits give low values
[4] = locus YER002W, strain NOP16, hits give low values
[5] = locus YJR075W, strain HOC1, hits give low values
[6] = locus YMR307W, strain GAS1, hits give low values
[7] = locus YNL175C, strain NOP13, hits give low values
[8] = locus YNL197C, strain WHI3, hits give low values
[9] = locus YNL224C, strain SQS1, hits give low values
[10] = locus YOR083W, strain WHI5 (second series), hits give low values
[11] = locus YCL061C, strain MRC1 (second series), hits give low values
[12] = locus YGR078C, strain PAC10, hits give low values
[13] = locus YPL055C, strain LGE1, hits give low values

Structure (SMILES) | normalized growth [1] | normalized growth [2] | normalized growth [3] | normalized growth [4] | normalized growth (locus YGR229C, strain SMI1, hits give low values) | normalized growth [5] | normalized growth [6] | normalized growth (locus YNL128W, strain TEP1, hits give low values) | normalized growth [7] | normalized growth [8] | normalized growth [9] | normalized growth [10] | normalized growth (locus YPL241C, strain CIN2, hits give low values) | normalized growth [11] | normalized growth [12] | normalized growth [13] | normalized growth (locus YNL322C, strain KRE1, hits give low values)
Nc1ncnc2c1ncn2C1CCCC1 | 1.01 | 1 | 1.02 | 1.01 | 1.02 | 1.04 | 1.01 | 1.03 | 1.01 | 1.01 | 1.03 | 1.01 | 1.01 | – | – | – | –
Nc1ncnc2c1c(-c1ccc(Oc3ccccc3)cc1)cn2C1CCCC1 | 0.94 | – | 1.02 | 1.02 | – | 1.02 | – | – | 1.01 | 1.1 | 0.952 | 0.838 (active) | – | 1.01 | 0.934 | 0.989 | –
C[C@@H]1O[C@@H](O[C@H]2C[C@@H](O)[C@]3(CO)[C@@H]4C(CC[C@]3(O)C2)[C@@]2(O)CC[C@H](C3COC(=O)C3)[C@@]2(C)C[C@H]4O)[C@H](O)[C@H](O)[C@H]1O (some centres not stated) | 0.998 | 0.996 | 1 | 0.996 | – | – | 1.01 | – | 0.98 | 1 | 0.974 | 1.05 | – | 1 | 1.01 | 1.01 | 1.01
